Measurements from PubChem BioAssay (Tox21).
Several values for one entry are separate records, joined by “and”; a condition that tells them apart may be missing. Equal entries are not always repeated. Records with an inconclusive call do not appear. Where a structure was tested more than once in an assay, its records may differ in their call. Activity calls are given as the source filed them. Unless noted, calls come from the whole dose curve.

Key:
[1] = Nuclear factor erythroid 2-related factor 2/antioxidant responsive element (Nrf2/ARE) small molecule agonists: qHTS cell viability counter screen in human keratinocytes (AID 1919968; active = well fitted curve in the direction sought with a large enough effect in the repeat runs; an effect the other way counts as inactive or inconclusive; note: nearly all actives have a fitted effect of over 55% in size; note: potency is the fitted concentration of half-maximal effect)
Outline: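 Parallel cytotoxicity read: KeratinoSens HaCaT cells, compound treatment 23 h, viability by CellTiter-Fluor fluorescence 1 h post-reagent.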

[2] = Nuclear factor erythroid 2-related factor 2/antioxidant responsive element (Nrf2/ARE) small molecule agonists: luciferase reporter gene qHTS assay in human keratinocytes (AID 1919969); note: nearly all actives have a fitted effect of over 35% in size; note: potency is the fitted concentration of half-maximal effect
[3] = target: Gonadotropin-releasing hormone receptor (Homo sapiens) (UniProt P30968); test: Human gonadotropin-releasing hormone receptor (GnRHR) small molecule agonists, calcium flux assay in GnRHR-HEK293 cells (AID 1920063); note: nearly all actives have a fitted effect of over 35% in size; note: potency is the fitted concentration of half-maximal effect
Outline: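 Calcium flux, agonist mode, human GnRHR stably integrated in HEK293; dye 1 h at 37 C before compound; Ex/Em=480/540 kinetic read, 3 min; 15 concentrations, triplicate.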

[4] = target: KiSS-1 receptor (Homo sapiens) (UniProt Q969F8); test: Human kisspeptin (KISS1R) small molecule agonists, calcium flux assay in KISS1R-HEK293 cells (AID 1920064; active = well fitted curve in the direction sought with a large enough effect in the repeat runs; an effect the other way counts as inactive or inconclusive; note: potency is the fitted concentration of half-maximal effect)
Outline: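 Triplicate 15-concentration series were applied to dye-loaded human KISS1R HEK293 cells, and agonist-evoked calcium fluorescence was captured for 3 min.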

[5] = G protein-coupled receptor (GPCR) small molecule agonists, calcium flux assay: HEK293 wild type cell line counter screen (AID 1920065); note: potency is the fitted concentration of half-maximal effect
Outline: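 Non-specific calcium responders were flagged by adding DMSO-dissolved compounds to dye-loaded cells and reading 480/540 nm fluorescence each second for 3 min; ATP served as positive control.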

[6] = p53 small molecule agonists, cell-based qHTS assay with human liver microsomes: qHTS cell viability counter screen (AID 1963579); note: nearly all actives have a fitted effect of over 45% in size
Outline: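 HLM-supplemented (0.5 mg/mL final) and NADPH-supplemented (0.5 mg/mL final) p53RE-bla cultures, 4,000 cells per well, were dosed with compounds in DMSO for 16 h at 37 C; luminescent ATP detection (CellTiter-Glo, 30 min, room temperature) quantified surviving cells.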

[7] = p53 small molecule agonists, cell-based qHTS assay with rat liver microsomes: qHTS cell viability counter screen (AID 1963580); note: nearly all actives have a fitted effect of over 45% in size
Outline: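 Rat liver microsome (0.5 mg/mL final) and NADPH (0.5 mg/mL final) co-incubation with compounds for 16 h at 37 C on HCT-116 p53RE-bla cells; cytotoxicity taken from intracellular ATP luminescence.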

[8] = p53 small molecule agonists, cell-based qHTS assay: qHTS cell viability counter screen (AID 1963581); note: nearly all actives have a fitted effect of over 45% in size
Outline: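 Multiplexed with the reporter read, a CellTiter-Glo step (30 min, room temperature) gauges ATP-based viability of HCT-116 p53RE-bla cells after 16 h compound incubation at 37 C.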

[9] = p53 small molecule agonists, cell-based qHTS assay (AID 1963582; active = well fitted activation curve with a large enough effect in the signal ratio in the repeat runs, not every such curve was filed as active; the % refers to the signal ratio)
Outline: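 Beta-lactamase reporter cells (p53RE-bla) treated with compounds for 16 h at 37 C; FRET substrate, 2 h, room temperature; fluorescence intensity.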

[10] = target: 5-hydroxytryptamine receptor 2A (Homo sapiens) (UniProt P28223); test: 5-hydroxytryptamine receptor 2A (HTR2A) small molecule antagonists, cell-based qHTS assay (AID 1963586); note: nearly all actives have a fitted effect of over 45% in size; note: potency is the fitted concentration of half-maximal effect
Outline: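 CHO cells stably expressing human HTR2A were plated for 18 h at 37 C, then loaded with calcium dye for 1 h. Compounds were preincubated 5 min at room temperature before DOI (4 nM solution) was added. Kinetic fluorescence was read for 3 min.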

[11] = target: 5-hydroxytryptamine receptor 2A (Homo sapiens) (UniProt P28223); test: 5-hydroxytryptamine receptor 2A (HTR2A) small molecule agonists, cell-based qHTS assay (AID 1963587); note: nearly all actives have a fitted effect of over 30% in size; note: potency is the fitted concentration of half-maximal effect
Outline: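 Kinetic calcium-flux fluorescence (2 min, 1 sec intervals) after compound addition in agonist mode. HTR2A-CHO cells were cultured 18 h, then dye-loaded 1 h at 37 C.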

[12] = target: Muscarinic acetylcholine receptor M1 (Homo sapiens) (UniProt P11229); test: Cholinergic receptor muscarinic 1 (CHRM1) small molecule antagonists, cell-based qHTS assay (AID 1963588); note: nearly all actives have a fitted effect of over 40% in size
Outline: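 Compounds were tested at 15 concentrations in three independent runs. Dye-loaded CHRM1-CHO cells were exposed 5 min at room temperature before stimulation by acetylcholine added at 50nM. Intracellular calcium was read kinetically on FDSS for 3 min.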

[13] = target: Muscarinic acetylcholine receptor M1 (Homo sapiens) (UniProt P11229); test: Cholinergic receptor muscarinic 1 (CHRM1) small molecule agonists, cell-based qHTS assay (AID 1963589); note: nearly all actives have a fitted effect of over 35% in size; note: potency is the fitted concentration of half-maximal effect
Outline: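 qHTS, 15-point titration, 3 independent runs: compounds pin-transferred onto dye-loaded CHRM1-CHO cells (human M1), calcium fluorescence followed every second to detect agonism.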

[14] = cAMP Responsive Elements (CRE) small molecule agonists, cell-based qHTS assay (AID 1963590)
Outline: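 Quantitative HTS for CRE agonists: HEK 293T CRE-bla cells, overnight plating, 3 h compound incubation at 37 C/5% CO2, then 2 h room-temperature LiveBLAzer B/G FRET substrate loading.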

[15] = cAMP Responsive Elements (CRE) small molecule antagonists, cell-based qHTS assay (AID 1963591; active = well fitted inhibition curve with a large enough effect in the signal ratio in the repeat runs, not every such curve was filed as active; the % refers to the signal ratio)
Outline: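 Fluorescence intensity from cleaved LiveBLAzer B/G substrate (2 h, room temperature) quantified CRE-bla activity in HEK 293T cells exposed 3 h to compound with 0.25 uM final NKH477.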

[16] = target: Beta-2 adrenergic receptor (Homo sapiens) (UniProt P07550); test: Adrenergic beta2 receptor (ADRB2) small molecule antagonists, cell-based qHTS assay (AID 1963592); note: nearly all actives have a fitted effect of over 50% in size; note: potency is the fitted concentration of half-maximal effect
Outline: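 Assay format: CHO-ADRB2 cells, 18-20hr seeding at 37C/5% CO2, then compound plus 1nM isoproterenol agonist mix for 0.5hr RT. Homogeneous time-resolved fluorescence cAMP detection after 1hr, expressed as 665/615 nm ratio.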

[17] = target: Beta-2 adrenergic receptor (Homo sapiens) (UniProt P07550); test: Adrenergic beta2 receptor (ADRB2) small molecule agonists, cell-based qHTS assay (AID 1963593);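 note: CHO cells stably overexpressing human ADRB2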
Outline: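 CHO cells stably over-expressing ADRB2 were plated overnight at 37C, then dosed with compounds plus a stimulation mix containing 100uM IBMX and 25uM Ro-20-1724 for 0.5hr at room temperature. cAMP was measured by HTRF competition, 1hr.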

[18] = target: D(2) dopamine receptor (Homo sapiens) (UniProt P14416); test: Dopamine D2 receptor (DRD2) small molecule agonists, cell-based qHTS assay (AID 1963594); note: nearly all actives have a fitted effect of over 35% in size; note: potency is the fitted concentration of half-maximal effect
Outline: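 cAMP accumulation in DRD2-HEK293 cells measured by HTRF after 1 h detection; compounds added 10 min before NKH477 (200nM […]) forskolin-analogue stimulation, 30 min at room temperature, with Ro20-1724 present at 0.1 mM final.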

[19] = target: D(2) dopamine receptor (Homo sapiens) (UniProt P14416); test: Dopamine D2 receptor (DRD2) small molecule antagonists, cell-based qHTS assay (AID 1963595; active = well fitted inhibition curve with a large enough effect in the signal ratio in the repeat runs, with a control signal flat; the % refers to the signal ratio; note: potency is the fitted concentration of half-maximal effect)
Outline: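 Cells were plated and grown for 24 h at 37 °C. Ro20-1724 (0.1 mM final) went in first, then compound for 10 min. NKH477 (200 nM) with quinpirole (12 nM) followed for 30 min at RT, then HTRF detection reagents for 1 h.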

Measured: Potency

Sequence of Beta-2 adrenergic receptor (Homo sapiens) (P07550 whole entry, looked up): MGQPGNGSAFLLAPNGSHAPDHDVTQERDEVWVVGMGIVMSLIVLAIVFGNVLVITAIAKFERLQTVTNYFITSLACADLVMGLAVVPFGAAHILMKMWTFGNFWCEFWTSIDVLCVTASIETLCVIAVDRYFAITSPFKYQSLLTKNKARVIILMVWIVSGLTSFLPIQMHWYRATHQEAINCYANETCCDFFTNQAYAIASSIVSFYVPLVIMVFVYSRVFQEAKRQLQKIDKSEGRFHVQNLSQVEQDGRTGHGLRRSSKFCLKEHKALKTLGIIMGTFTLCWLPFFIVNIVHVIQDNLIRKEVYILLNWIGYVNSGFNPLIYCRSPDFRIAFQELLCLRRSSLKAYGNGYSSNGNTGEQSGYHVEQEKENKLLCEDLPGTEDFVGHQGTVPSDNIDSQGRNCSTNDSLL
Sequence of D(2) dopamine receptor (Homo sapiens) (P14416 whole entry, looked up): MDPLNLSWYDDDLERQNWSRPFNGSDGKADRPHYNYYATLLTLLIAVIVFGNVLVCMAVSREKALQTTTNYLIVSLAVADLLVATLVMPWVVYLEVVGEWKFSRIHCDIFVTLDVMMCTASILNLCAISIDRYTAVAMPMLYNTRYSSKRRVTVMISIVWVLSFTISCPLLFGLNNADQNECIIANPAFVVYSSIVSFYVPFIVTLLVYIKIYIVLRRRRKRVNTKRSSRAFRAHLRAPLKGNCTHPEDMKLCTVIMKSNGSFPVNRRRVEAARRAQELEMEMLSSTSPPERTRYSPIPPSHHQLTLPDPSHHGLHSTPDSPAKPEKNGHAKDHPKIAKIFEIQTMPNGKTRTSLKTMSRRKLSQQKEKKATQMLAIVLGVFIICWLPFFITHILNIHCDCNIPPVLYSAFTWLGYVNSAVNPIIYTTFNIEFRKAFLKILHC
Sequence of 5-hydroxytryptamine receptor 2A (Homo sapiens) (P28223 whole entry, looked up): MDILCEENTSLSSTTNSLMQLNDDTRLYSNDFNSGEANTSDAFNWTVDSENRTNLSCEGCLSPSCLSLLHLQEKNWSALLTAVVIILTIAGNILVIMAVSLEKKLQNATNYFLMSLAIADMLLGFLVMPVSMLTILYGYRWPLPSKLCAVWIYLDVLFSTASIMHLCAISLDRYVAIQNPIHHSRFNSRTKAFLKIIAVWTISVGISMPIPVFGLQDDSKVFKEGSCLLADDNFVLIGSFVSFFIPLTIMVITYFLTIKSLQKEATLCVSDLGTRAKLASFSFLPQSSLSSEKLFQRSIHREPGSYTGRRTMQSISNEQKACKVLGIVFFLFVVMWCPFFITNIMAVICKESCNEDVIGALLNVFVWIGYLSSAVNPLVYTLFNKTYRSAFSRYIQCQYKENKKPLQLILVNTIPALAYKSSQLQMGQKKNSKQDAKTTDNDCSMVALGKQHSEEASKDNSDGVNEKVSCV
Sequence of Muscarinic acetylcholine receptor M1 (Homo sapiens) (P11229 whole entry, looked up): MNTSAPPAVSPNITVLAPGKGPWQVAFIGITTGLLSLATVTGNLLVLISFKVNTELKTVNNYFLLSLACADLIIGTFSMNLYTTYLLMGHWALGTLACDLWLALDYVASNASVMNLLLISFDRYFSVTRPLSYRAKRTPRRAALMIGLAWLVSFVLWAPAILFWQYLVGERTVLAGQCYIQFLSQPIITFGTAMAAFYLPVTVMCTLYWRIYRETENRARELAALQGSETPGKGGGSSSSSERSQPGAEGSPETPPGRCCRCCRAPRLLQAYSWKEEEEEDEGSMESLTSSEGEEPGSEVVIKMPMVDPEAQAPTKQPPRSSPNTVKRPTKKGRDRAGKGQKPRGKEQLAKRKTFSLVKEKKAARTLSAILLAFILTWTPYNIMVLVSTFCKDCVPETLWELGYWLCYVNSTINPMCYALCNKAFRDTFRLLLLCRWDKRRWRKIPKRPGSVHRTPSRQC
Sequence of KiSS-1 receptor (Homo sapiens) (Q969F8 whole entry, looked up): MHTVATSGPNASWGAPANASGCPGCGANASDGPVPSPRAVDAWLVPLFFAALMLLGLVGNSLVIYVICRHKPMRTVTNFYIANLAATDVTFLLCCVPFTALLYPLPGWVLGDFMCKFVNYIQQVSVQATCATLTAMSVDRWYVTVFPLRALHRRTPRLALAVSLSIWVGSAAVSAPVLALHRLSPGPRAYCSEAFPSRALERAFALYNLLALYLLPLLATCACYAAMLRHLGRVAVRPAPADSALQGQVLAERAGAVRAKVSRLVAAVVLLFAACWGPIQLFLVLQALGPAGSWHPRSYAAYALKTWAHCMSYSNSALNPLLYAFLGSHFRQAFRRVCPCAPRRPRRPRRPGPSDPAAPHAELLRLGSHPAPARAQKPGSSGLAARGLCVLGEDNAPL
Sequence of Gonadotropin-releasing hormone receptor (Homo sapiens) (P30968 whole entry, looked up): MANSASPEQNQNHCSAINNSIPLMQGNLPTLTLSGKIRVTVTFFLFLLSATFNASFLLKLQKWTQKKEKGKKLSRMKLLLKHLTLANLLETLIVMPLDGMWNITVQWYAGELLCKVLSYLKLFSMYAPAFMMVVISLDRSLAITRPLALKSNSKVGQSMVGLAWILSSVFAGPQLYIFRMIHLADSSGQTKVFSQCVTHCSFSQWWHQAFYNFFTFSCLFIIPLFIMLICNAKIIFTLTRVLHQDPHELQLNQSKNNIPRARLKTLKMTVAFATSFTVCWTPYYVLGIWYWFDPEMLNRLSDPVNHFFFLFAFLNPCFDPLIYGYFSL

COC(=O)Nc1ccc(Cl)c(Cl)c1
inactive: all assays above

CC(C)=CCCC(C)O (stereo unspecified)
not listed: [7]
inactive: all other assays above

COc1ccc2c(c1)CCCC2=O
not listed: [13] | [19]
inactive: all other assays above

COc1ccc(C(=O)NCc2ccc(OCCN(C)C)cc2)cc1OC
not listed: [7]
inactive: all other assays above

NC(=O)c1ccccc1Cl
not listed: [14] | [18] | [19]
inactive: all other assays above

CCCCCCCCCCCCCCCCCCOCC(O)CO (stereo unspecified)
not listed: [14] | [19]
inactive: all other assays above

CCCCCCCCS
not listed: [11] | [17]
inactive: all other assays above

CCCC(=O)OCc1ccccc1
not listed: [15]
inactive: all other assays above

O=C(Nc1ccc(Cl)cc1)Nc1ccc(Cl)c(Cl)c1
21.6 µM (active) and inactive: [2]
active: [16] 68.2 µM and 54.5 µM
48.6 µM (active) and inactive: [19]
not listed: [13] | [14] | [17]
inactive: all other assays above

CC1=CC[C@@H](C(C)(C)O)CC1
not listed: [8]
inactive: all other assays above

CC(C)(c1ccccc1)c1ccc(Nc2ccc(C(C)(C)c3ccccc3)cc2)cc1
not listed: [8]
inactive: all other assays above

CC(C)(C)c1ccc(O)c(O)c1
active: [2] 63.2 µM and 8.63 µM
not listed: [9] | [17]
inactive: all other assays above

CCC/C=C/C=O
not listed: [9] | [12] | [14]
inactive: all other assays above

CC(C)CC(C)O (stereo unspecified)
not listed: [9] | [14]
inactive: all other assays above

CCCCCCCO
inactive and 61.1 µM (active): [2]
not listed: [9] | [10]
inactive: all other assays above

Cc1cccc(C)c1[N+](=O)[O-]
not listed: [9]
inactive: all other assays above

c1cc(C(c2ccc(OCC3CO3)cc2)C(c2ccc(OCC3CO3)cc2)c2ccc(OCC3CO3)cc2)ccc1OCC1CO1 (stereo unspecified)
active: [2] 22.5 µM and 21.7 µM
not listed: [9] | [14] | [15]
inactive: all other assays above

CN1Cc2c(N)cccc2C(c2ccccc2)C1 (stereo unspecified)
active: [10] 14.9 µM
not listed: [9] | [17]
inactive: all other assays above

O=[N+]([O-])c1ccc2nc[nH]c2c1
not listed: [9]
inactive: all other assays above

O=C(O)c1ccccc1C(c1ccc(O)cc1)c1ccc(O)cc1
not listed: [9] | [17]
inactive: all other assays above

Nc1ccc(Cl)c(N)c1
not listed: [9] | [17]
inactive: all other assays above

C[C@@H]1CC(=O)NN=C1c1ccc(NN=C(C#N)C#N)cc1
active: [1] 11.9 µM and 21.1 µM | [2] 23.7 µM and 26.6 µM
not listed: [9] | [11] | [14] | [15] | [17] | [19]
inactive: all other assays above

O=C1OC2(c3ccccc31)c1cc(Br)c(O)c(Br)c1Oc1c2cc(Br)c(O)c1Br
active: [3] 31.4 µM and 14.2 µM and 15.1 µM | [4] 39.5 µM and 44.9 µM and 23.9 µM | [5] 35.2 µM and 35.7 µM and 16.9 µM | [11] 22.2 µM and 1.59 µM and 19 µM | [13] 19.8 µM and 22.5 µM and 21.3 µM | [16] 62 µM and 62.8 µM and 21.1 µM | [18] 62 µM and 60.5 µM and 29.8 µM
inactive: [1] | [2] | [6] | [7] | [8] | [10] | [12]

O=c1cc(-c2ccccc2)oc2ccccc12
active: [2] 4.86 µM and 2.16 µM
inactive and 13.6 µM (active): [1]
not listed: [9] | [14] | [17]
inactive: all other assays above

CCCCC(CC)COCC1CO1 (stereo unspecified)
not listed: [9]
inactive: all other assays above

CS(=O)(=O)c1ccc(Cl)cc1
not listed: [9] | [11] | [17]
inactive: all other assays above

CCN(CC)c1ccc(C(=O)c2ccccc2C(=O)O)c(O)c1
not listed: [9] | [14] | [15] | [17]
inactive: all other assays above

COc1ccc(N)c(C)c1
not listed: [9]
inactive: all other assays above

Cc1cccnc1
not listed: [9]
inactive: all other assays above

Cc1ccc(C(C)C)cc1O
not listed: [9] | [14] | [19]
inactive: all other assays above
